Measured values as given in the supplement of paper PMC11732987, “Enantioselective OTUD7B fragment discovery through chemoproteomics screening and high-throughput optimisation” (Communications Chemistry, 2025).

How the values were obtained:
Assay in all cases: log2 ratio of Biotin-Ahx-Ub-VS probe labelling (fragment/DMSO); higher = less target engagement (more negative = stronger competition), active = hit call of the paper (q ≤ 0.05, log2 ratio ≤ -1)
Settings in all cases: compound concentration: 200 uM; treatment time: 3 h
USP34 = USP34 (UniProt Q70CQ2)
Outline: (§1)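 Triplicate samples of HEK293T lysate, 495 µg each, received fragment at 200 µM or vehicle for 3 h, followed by Biotin-Ahx-Ub-VS (0.5 µM final) for 1 h. After NeutrAvidin enrichment of labelled DUBs and LysC/trypsin digestion, peptides were run by diaPASEF LC-MS/MS. The values are average log2 fragment/vehicle ratios from global-median-normalised Spectronaut label-free quantities, tested by unpaired t-test on proteins having ≥2 unique peptides.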

USP36 = biological target: T1, USP36 (UniProt Q9P275)
T1 sequence (whole entry): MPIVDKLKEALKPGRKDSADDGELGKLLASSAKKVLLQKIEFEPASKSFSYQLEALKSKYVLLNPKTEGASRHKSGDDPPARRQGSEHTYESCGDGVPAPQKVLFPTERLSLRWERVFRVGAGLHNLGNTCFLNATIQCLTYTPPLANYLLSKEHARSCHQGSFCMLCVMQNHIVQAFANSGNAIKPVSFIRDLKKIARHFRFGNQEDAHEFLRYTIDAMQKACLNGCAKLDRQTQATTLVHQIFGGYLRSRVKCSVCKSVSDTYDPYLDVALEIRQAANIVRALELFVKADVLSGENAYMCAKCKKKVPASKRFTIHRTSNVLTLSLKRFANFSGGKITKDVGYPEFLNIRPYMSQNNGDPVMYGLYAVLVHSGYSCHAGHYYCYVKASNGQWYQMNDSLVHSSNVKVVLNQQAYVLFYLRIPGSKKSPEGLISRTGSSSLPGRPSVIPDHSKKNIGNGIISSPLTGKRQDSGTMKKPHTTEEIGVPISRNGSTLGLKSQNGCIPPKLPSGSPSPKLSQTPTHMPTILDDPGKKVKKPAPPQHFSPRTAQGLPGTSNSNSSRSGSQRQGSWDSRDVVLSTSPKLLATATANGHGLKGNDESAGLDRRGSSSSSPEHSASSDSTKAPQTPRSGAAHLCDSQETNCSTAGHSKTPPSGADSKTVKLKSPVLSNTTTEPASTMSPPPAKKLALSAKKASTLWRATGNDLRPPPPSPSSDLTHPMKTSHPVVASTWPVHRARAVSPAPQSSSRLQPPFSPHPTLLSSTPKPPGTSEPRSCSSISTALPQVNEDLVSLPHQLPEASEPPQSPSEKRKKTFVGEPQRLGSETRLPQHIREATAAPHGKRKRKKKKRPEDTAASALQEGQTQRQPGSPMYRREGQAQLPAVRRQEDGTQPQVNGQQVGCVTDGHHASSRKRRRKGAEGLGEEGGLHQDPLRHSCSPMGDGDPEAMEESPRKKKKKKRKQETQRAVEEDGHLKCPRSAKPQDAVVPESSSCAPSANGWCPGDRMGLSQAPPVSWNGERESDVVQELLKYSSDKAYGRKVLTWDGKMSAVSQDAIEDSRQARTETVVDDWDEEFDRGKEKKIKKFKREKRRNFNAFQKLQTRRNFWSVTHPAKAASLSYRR
Outline: as §1

USP38 = biological target: T2, USP38 (UniProt Q8NB14)
T2 sequence (whole entry): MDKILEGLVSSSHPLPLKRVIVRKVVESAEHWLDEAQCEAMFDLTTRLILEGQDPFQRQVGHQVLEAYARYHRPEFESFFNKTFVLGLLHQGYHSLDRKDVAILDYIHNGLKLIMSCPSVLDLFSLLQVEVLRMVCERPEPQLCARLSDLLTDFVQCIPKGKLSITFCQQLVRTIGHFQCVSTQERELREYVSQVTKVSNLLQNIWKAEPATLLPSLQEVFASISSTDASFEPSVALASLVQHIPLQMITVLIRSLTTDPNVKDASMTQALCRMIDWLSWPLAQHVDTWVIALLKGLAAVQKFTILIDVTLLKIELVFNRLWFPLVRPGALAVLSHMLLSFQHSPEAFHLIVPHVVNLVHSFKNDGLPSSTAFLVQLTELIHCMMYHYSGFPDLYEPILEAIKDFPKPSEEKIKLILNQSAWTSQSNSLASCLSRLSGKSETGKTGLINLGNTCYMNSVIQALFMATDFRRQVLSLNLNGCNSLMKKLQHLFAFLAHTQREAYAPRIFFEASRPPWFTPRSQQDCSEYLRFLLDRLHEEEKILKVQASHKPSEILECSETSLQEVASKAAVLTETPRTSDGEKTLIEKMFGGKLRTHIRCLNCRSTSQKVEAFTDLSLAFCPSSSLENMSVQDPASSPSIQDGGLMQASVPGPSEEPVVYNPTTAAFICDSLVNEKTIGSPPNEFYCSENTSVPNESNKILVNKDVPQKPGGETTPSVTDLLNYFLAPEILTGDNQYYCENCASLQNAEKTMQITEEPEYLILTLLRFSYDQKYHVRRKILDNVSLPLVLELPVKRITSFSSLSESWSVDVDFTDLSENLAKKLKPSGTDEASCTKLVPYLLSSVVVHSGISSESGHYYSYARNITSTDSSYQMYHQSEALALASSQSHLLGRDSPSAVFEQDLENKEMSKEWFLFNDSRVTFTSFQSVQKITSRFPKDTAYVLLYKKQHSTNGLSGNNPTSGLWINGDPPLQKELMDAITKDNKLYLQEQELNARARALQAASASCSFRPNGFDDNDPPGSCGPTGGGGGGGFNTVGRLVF
Outline: as §1

USP39 = biological target: T3, USP39 (UniProt Q53GS9)
T3 sequence (whole entry): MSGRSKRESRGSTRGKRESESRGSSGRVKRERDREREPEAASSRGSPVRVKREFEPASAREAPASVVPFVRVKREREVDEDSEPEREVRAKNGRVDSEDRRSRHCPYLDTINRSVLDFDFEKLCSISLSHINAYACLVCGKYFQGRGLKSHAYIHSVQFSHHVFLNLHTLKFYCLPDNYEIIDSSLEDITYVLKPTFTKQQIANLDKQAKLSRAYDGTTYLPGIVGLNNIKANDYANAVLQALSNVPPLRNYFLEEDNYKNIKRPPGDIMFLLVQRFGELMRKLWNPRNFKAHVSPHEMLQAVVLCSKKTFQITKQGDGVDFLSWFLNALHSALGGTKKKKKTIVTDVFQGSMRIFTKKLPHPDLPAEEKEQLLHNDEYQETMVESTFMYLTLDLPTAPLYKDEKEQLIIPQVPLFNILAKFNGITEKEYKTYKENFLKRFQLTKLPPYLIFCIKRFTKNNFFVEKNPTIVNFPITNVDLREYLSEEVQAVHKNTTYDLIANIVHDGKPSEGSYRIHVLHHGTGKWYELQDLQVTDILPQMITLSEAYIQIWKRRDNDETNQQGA
Outline: as §1

USP4 = biological target: T4, USP4 (UniProt Q13107)
T4 sequence (whole entry): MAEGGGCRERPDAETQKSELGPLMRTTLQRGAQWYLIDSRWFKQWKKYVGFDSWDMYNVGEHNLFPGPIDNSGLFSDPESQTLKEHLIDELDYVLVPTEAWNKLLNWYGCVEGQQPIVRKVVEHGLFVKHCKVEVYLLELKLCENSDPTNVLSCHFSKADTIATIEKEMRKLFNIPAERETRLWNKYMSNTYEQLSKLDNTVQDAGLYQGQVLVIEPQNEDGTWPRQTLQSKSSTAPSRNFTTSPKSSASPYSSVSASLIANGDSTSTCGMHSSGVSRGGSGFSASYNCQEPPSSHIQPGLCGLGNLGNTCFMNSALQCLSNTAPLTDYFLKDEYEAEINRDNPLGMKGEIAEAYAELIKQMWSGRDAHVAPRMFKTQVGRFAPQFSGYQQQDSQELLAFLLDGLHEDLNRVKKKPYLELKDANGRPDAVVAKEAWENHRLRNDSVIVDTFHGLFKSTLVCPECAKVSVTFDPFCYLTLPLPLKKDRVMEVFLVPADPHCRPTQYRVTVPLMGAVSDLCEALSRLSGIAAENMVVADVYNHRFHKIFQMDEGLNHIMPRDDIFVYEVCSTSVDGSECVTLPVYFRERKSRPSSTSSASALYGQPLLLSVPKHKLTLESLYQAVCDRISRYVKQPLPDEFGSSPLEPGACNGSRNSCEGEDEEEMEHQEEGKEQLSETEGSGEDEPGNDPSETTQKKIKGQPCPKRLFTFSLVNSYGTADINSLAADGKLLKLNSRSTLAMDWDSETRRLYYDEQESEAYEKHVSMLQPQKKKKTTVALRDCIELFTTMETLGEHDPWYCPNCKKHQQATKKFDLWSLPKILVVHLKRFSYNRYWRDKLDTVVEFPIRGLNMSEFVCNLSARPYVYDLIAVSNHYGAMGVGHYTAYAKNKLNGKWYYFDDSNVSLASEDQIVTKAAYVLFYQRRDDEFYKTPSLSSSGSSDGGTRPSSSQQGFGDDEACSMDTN
Outline: as §1

Measured: log2 ratio of Biotin-Ahx-Ub-VS probe labelling

Sequence of USP34 (Q70CQ2 whole entry, the tested form may be a part): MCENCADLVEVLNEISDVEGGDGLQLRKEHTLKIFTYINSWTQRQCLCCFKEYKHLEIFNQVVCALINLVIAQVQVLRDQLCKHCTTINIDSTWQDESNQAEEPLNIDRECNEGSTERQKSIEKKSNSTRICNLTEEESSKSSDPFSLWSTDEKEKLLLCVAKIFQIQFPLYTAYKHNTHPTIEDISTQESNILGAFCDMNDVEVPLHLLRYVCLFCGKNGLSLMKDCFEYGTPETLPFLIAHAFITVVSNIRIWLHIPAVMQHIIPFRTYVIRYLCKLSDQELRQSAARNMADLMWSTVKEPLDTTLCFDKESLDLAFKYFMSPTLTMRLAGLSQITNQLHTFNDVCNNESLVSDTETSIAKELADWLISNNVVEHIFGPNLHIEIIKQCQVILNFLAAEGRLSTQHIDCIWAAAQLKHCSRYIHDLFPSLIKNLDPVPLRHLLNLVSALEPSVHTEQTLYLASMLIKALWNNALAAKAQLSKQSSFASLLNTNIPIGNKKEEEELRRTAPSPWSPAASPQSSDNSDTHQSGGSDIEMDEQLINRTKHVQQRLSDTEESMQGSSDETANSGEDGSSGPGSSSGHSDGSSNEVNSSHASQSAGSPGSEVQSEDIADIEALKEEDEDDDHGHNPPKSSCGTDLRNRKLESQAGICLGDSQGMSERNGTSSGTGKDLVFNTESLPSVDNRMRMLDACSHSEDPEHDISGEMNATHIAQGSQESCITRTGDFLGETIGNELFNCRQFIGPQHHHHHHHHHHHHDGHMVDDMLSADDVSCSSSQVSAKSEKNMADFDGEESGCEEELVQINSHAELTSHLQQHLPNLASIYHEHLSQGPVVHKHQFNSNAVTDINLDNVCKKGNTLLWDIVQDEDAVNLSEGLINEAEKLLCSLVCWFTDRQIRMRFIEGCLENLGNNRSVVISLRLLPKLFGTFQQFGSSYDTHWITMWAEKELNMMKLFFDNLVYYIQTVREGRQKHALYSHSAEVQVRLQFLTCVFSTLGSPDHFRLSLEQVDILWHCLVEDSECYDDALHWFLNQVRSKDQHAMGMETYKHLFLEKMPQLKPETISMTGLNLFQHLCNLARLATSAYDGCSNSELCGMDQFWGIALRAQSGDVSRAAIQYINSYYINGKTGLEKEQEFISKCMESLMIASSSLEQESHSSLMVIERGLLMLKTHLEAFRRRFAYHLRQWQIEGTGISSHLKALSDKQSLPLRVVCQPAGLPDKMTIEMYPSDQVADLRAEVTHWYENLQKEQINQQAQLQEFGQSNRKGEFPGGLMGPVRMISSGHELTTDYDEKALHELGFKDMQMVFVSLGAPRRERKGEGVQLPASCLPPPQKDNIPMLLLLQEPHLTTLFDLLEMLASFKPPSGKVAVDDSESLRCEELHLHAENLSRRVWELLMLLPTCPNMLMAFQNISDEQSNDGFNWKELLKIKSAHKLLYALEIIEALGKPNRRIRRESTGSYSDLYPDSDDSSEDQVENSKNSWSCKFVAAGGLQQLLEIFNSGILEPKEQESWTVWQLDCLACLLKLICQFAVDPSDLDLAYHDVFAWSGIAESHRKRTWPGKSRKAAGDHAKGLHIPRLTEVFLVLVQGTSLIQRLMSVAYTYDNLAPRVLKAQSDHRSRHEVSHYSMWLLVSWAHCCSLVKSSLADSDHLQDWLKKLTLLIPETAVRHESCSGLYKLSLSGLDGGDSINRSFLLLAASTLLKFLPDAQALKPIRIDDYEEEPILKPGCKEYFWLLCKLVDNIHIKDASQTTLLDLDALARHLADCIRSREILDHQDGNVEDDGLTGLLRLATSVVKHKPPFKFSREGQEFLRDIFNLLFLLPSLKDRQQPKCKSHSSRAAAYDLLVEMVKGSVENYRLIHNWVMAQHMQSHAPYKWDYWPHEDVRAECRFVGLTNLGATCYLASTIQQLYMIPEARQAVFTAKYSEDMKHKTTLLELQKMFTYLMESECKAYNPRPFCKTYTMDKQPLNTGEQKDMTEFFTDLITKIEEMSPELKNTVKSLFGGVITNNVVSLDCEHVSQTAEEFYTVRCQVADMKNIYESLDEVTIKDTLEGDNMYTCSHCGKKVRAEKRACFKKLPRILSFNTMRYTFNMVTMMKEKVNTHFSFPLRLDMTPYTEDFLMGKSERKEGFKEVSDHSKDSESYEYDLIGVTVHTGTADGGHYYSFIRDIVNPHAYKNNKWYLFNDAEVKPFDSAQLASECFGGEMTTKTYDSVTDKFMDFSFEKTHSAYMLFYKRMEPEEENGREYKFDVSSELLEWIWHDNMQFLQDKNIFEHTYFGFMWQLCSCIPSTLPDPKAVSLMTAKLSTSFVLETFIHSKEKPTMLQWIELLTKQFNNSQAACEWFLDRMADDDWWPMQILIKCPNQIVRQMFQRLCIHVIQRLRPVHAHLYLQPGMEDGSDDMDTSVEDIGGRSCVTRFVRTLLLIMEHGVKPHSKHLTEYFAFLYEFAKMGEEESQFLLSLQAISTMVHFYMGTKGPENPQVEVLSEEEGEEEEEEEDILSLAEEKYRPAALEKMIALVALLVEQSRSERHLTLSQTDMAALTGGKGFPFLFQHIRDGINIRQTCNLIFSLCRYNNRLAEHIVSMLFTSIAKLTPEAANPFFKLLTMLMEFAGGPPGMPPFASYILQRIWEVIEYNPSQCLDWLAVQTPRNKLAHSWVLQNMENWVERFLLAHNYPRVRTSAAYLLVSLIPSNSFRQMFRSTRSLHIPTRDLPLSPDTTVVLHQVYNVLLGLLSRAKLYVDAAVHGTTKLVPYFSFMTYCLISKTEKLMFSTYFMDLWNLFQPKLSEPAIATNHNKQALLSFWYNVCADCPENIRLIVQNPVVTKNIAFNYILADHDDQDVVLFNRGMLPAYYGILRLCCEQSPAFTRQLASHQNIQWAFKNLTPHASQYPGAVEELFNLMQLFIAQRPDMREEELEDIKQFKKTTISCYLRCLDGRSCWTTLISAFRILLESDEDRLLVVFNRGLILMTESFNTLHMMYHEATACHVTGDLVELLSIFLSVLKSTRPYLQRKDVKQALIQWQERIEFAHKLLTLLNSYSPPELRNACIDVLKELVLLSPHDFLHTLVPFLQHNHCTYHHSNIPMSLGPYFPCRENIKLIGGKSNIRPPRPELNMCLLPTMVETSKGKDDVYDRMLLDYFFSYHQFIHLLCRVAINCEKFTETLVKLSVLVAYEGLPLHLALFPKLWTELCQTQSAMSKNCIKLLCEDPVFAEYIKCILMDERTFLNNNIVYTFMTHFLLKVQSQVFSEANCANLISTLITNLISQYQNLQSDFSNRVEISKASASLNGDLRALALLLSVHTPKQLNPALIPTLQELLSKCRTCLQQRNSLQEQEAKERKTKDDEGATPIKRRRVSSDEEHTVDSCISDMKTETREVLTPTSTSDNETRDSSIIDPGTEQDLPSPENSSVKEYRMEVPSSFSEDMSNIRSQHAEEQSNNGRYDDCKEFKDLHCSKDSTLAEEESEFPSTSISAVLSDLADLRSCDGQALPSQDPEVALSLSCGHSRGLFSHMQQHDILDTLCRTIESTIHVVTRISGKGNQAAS

CN1c2ccccc2C(NC(=O)CCl)CS1(=O)=O (stereo not given)
inactive: USP34 -0.111 | USP36 -0.287 | USP38 -0.071 | USP39 0.00949 | USP4 0.0683
